# According to article PMC7862700, “An all-to-all approach to the identification of sequence-specific readers for epigenetic DNA modifications on cytosine”:
# Key:
# Assay in all cases: DAPPL (digital affinity profiling via proximity ligation, sequencing); 10 mM Tris-HCl pH 7.5, 50 mM NaCl, 1 mM DTT, 4% glycerol, room temperature, 30 min; GST-TFs on glutathione beads, 16-mer random dsDNA library, 0.1% formaldehyde crosslink after washing; high values mean tight binding
# FLI1 = target: T1, FLI1 (Homo sapiens, UniProt Q01543 1-452); settings: protein: recombinant; tags: N-terminal GST; dsDNA, one strand shown
# T1 sequence: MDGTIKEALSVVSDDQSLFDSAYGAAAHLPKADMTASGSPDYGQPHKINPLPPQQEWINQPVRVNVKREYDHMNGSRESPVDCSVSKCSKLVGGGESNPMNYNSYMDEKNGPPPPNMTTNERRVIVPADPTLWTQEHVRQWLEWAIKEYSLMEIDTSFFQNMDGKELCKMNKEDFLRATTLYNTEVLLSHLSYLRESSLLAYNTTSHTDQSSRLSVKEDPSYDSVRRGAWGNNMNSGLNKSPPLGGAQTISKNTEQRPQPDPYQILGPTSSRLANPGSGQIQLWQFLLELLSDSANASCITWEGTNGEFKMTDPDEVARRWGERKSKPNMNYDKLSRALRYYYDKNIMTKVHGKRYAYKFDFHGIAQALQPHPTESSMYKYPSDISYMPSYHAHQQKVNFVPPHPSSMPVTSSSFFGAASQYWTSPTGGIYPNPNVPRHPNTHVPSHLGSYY
# Summary of the method: (§1)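 Binding signal is given per hexamer as its read frequency for a factor divided by its frequency in the tag-only sample. GST-fused human transcription factors were expressed in yeast, captured on glutathione beads, barcoded with DNA and pooled with that sample, then incubated with 200 nmole of a 16-mer random double-stranded DNA library in Tris/NaCl/DTT/glycerol buffer for 30 min at room temperature. The pools were then washed, crosslinked, proximity-ligated, amplified by PCR and sequenced on an Illumina NextSeq500.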
# ELK1 = target: T2, ELK1 (Homo sapiens, UniProt P19419 1-428); settings: protein: recombinant; tags: N-terminal GST; dsDNA, one strand shown
# T2 sequence: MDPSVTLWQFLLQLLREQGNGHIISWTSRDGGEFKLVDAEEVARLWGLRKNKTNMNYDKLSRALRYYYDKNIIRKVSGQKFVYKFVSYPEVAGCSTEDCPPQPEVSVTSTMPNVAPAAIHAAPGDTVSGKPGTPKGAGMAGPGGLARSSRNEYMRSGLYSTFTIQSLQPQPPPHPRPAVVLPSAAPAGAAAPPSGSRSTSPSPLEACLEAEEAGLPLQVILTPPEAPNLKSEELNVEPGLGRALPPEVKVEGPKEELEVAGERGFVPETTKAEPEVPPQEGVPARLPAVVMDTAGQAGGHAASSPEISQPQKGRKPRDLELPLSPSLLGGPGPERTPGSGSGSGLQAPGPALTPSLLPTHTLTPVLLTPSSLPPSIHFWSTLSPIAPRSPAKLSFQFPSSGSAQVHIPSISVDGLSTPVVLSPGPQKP
# Summary of the method: as §1
# GABPA = target: T3, GABPA (Homo sapiens, UniProt Q06546 1-454); settings: protein: recombinant; tags: N-terminal GST; dsDNA, one strand shown
# T3 sequence: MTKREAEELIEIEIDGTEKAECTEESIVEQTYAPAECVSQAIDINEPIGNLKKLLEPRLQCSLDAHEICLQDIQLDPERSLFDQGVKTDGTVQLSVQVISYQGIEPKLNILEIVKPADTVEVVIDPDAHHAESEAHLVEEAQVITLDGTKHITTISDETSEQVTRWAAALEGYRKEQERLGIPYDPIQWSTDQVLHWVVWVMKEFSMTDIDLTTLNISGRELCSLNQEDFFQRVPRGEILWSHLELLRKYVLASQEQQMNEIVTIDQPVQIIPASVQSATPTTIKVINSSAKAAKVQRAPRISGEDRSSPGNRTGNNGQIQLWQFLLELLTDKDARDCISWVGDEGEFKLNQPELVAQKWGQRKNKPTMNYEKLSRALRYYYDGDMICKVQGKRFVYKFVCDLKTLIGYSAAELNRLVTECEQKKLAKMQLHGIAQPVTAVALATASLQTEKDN
# Summary of the method: as §1
# ERG = target: T4, ERG (Homo sapiens, UniProt P11308 1-479); settings: protein: recombinant; tags: N-terminal GST; dsDNA, one strand shown
# T4 sequence: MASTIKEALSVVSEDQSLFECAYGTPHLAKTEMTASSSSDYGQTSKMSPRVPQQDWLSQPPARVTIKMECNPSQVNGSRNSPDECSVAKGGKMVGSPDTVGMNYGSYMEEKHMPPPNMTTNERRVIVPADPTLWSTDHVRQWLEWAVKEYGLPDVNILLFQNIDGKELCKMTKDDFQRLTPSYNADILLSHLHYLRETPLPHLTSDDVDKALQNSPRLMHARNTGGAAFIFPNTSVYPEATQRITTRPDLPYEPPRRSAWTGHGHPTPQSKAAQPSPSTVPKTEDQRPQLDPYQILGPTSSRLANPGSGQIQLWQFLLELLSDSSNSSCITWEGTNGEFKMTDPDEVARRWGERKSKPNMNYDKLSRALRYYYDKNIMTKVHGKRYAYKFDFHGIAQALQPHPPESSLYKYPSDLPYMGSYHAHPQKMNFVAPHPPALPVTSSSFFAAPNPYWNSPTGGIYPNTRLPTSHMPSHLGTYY
# Summary of the method: as §1
# ELF1 = ELF1 (Homo sapiens, UniProt P32519 1-619); settings: protein: recombinant; tags: N-terminal GST; dsDNA, one strand shown
# Sequence of ELF1 (P32519 whole entry): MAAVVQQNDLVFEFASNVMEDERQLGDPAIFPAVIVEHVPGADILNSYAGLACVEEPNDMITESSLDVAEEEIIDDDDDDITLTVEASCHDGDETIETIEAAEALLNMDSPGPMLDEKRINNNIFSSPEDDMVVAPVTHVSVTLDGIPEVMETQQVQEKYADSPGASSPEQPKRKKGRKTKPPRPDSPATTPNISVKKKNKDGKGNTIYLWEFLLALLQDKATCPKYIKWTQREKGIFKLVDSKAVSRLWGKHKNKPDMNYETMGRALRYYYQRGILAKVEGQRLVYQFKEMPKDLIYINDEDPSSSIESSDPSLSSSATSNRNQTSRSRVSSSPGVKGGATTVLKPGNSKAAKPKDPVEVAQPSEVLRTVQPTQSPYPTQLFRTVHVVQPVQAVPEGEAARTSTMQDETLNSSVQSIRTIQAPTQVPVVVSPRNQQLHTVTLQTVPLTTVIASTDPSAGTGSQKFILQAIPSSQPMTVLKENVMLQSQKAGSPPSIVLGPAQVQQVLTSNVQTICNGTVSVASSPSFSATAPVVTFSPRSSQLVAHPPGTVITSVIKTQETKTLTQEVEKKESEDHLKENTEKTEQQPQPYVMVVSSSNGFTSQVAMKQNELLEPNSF
# Summary of the method: as §1
# EHF = target: T5, EHF (Homo sapiens, UniProt Q9NZC4 1-300); settings: protein: recombinant; tags: N-terminal GST; dsDNA, one strand shown
# T5 sequence: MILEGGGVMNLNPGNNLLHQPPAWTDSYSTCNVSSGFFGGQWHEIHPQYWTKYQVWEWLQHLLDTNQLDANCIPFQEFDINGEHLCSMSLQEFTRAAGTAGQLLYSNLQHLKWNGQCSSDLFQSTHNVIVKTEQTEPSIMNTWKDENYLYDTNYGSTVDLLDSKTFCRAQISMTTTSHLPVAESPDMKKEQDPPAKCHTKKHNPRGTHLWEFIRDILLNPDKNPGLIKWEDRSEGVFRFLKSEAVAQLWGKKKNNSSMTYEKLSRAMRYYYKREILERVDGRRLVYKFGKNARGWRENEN
# Summary of the method: as §1
# SPI1 = SPI1 (Homo sapiens, UniProt P17947 1-270); settings: protein: recombinant; tags: N-terminal GST; dsDNA, one strand shown
# Summary of the method: as §1
# SPIB = SPIB (Homo sapiens, UniProt Q01892 1-262); settings: protein: recombinant; tags: N-terminal GST; dsDNA, one strand shown
# Sequence of SPIB (Q01892 whole entry): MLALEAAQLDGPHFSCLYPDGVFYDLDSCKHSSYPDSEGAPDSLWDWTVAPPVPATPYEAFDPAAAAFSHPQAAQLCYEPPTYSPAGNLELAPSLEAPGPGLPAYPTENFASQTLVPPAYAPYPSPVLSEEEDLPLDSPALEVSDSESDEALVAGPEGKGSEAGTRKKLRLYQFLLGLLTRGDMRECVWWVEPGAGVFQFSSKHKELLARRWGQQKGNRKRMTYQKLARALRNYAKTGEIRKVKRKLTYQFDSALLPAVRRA
# Summary of the method: as §1
# ELK3 = target: T6, ELK3 (Homo sapiens, UniProt P41970 1-407); settings: protein: recombinant; tags: N-terminal GST; dsDNA, one strand shown
# T6 sequence: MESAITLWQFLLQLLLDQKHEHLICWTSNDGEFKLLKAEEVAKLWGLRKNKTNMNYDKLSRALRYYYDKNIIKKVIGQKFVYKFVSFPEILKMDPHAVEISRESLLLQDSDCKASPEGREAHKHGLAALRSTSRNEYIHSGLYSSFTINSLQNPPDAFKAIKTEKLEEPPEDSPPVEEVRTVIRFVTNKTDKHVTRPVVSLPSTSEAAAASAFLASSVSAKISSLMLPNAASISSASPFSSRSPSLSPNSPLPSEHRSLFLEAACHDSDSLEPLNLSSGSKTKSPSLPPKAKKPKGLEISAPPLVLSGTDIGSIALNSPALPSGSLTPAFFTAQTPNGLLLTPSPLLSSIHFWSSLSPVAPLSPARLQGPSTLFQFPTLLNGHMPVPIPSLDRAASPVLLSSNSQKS
# Summary of the method: as §1
# FEV = target: T7, FEV (Homo sapiens, UniProt Q99581 1-238); settings: protein: recombinant; tags: N-terminal GST; dsDNA, one strand shown
# T7 sequence: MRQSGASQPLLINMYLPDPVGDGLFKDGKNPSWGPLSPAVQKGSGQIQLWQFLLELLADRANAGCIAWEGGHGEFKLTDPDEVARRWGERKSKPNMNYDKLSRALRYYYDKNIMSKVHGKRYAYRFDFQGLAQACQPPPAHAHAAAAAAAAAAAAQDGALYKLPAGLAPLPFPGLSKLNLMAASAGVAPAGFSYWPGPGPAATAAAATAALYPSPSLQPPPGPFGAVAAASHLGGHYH
# Summary of the method: as §1
# ETV5 = ETV5 (Homo sapiens, UniProt P41161 1-510); settings: protein: recombinant; tags: N-terminal GST; dsDNA, one strand shown
# Sequence of ETV5 (P41161 whole entry): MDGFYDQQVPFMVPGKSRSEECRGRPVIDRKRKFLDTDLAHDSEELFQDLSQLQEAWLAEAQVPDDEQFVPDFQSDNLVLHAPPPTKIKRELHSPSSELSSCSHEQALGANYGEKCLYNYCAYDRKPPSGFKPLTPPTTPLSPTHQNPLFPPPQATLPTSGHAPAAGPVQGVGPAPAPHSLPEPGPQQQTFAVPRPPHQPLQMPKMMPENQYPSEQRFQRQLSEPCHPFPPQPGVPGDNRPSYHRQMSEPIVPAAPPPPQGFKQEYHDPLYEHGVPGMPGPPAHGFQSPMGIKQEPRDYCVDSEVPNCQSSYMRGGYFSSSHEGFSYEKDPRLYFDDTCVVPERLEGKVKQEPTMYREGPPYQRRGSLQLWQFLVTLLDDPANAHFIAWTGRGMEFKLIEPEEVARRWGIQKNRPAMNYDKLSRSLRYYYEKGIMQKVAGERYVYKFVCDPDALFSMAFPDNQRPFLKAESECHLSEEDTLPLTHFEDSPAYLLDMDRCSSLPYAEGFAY
# Summary of the method: as §1
# HSF1 = HSF1 (Homo sapiens, UniProt Q00613 1-529); settings: protein: recombinant; tags: N-terminal GST; chain copies: 3; dsDNA, one strand shown
# Sequence of HSF1 (Q00613 whole entry): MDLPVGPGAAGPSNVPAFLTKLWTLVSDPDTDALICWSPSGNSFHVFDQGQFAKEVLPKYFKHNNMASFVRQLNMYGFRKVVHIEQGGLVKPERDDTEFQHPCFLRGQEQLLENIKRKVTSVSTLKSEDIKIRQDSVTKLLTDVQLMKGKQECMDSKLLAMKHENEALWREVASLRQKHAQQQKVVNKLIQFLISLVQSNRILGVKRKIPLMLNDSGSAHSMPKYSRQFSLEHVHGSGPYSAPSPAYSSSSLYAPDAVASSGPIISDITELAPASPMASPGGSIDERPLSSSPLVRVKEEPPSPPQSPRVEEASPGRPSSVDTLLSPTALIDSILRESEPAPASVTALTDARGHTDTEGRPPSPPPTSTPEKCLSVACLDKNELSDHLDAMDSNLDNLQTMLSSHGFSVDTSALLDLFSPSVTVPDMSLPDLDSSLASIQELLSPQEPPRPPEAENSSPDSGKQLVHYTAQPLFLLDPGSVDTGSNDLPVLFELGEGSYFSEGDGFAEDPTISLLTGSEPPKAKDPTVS
# Summary of the method: as §1
# SPIC = target: T8, SPIC (Homo sapiens, UniProt Q8N5J4 1-248); settings: protein: recombinant; tags: N-terminal GST; dsDNA, one strand shown
# T8 sequence: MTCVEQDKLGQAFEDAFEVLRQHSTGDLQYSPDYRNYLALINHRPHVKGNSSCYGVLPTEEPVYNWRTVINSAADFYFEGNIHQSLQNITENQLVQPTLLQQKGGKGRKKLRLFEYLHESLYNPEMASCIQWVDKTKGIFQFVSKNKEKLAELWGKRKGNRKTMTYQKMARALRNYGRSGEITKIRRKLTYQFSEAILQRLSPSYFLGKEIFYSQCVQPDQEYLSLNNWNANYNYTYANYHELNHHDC
# Summary of the method: as §1
# ELF4 = ELF4 (Homo sapiens, UniProt Q99607 1-663); settings: protein: recombinant; tags: N-terminal GST; dsDNA, one strand shown
# Sequence of ELF4 (Q99607 whole entry): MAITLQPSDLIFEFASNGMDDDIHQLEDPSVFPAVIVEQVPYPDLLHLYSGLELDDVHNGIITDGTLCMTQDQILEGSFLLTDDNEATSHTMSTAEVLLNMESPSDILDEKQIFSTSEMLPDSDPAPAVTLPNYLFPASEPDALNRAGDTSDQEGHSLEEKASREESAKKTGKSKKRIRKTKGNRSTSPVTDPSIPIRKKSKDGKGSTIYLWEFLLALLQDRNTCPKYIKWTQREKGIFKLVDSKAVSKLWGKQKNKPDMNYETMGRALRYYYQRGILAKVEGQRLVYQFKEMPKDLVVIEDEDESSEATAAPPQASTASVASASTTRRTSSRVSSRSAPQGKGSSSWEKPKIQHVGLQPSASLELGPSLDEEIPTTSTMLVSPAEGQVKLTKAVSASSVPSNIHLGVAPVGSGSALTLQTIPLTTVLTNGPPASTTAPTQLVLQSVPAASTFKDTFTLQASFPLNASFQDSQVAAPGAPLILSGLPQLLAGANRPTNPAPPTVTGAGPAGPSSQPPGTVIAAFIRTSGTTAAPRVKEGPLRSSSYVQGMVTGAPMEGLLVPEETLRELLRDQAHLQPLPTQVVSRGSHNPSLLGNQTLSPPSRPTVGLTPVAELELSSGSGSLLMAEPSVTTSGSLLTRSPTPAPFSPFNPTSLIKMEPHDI
# Summary of the method: as §1
# ELK4 = target: T9, ELK4 (Homo sapiens, UniProt P28324-2 1-405); settings: protein: recombinant; tags: N-terminal GST; dsDNA, one strand shown
# T9 sequence: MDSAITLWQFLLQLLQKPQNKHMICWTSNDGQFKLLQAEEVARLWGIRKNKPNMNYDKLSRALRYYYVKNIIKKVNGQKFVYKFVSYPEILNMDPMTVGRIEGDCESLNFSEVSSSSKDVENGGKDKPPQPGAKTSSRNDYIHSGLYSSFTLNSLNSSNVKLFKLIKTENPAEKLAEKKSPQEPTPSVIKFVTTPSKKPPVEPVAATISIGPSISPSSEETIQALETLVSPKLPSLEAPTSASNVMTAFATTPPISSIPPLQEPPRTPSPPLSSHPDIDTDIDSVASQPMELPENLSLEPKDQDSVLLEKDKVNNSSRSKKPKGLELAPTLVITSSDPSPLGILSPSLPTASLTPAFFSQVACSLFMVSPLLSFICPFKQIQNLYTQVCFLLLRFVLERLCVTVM
# Summary of the method: as §1
# ETV2 = target: T10, ETV2 (Homo sapiens, UniProt O00321 1-342); settings: protein: recombinant; tags: N-terminal GST; dsDNA, one strand shown
# T10 sequence: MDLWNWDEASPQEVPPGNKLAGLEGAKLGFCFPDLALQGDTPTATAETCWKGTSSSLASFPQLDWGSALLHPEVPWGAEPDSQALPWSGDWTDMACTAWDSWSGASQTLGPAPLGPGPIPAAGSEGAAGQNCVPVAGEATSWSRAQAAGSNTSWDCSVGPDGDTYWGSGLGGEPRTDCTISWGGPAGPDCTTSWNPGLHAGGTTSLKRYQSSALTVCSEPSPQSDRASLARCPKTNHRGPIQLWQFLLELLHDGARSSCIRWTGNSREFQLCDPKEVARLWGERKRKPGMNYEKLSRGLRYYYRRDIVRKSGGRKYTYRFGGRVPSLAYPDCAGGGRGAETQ
# Summary of the method: as §1
# ELF3 = target: T11, ELF3 (Homo sapiens, UniProt P78545 1-371); settings: protein: recombinant; tags: N-terminal GST; dsDNA, one strand shown
# T11 sequence: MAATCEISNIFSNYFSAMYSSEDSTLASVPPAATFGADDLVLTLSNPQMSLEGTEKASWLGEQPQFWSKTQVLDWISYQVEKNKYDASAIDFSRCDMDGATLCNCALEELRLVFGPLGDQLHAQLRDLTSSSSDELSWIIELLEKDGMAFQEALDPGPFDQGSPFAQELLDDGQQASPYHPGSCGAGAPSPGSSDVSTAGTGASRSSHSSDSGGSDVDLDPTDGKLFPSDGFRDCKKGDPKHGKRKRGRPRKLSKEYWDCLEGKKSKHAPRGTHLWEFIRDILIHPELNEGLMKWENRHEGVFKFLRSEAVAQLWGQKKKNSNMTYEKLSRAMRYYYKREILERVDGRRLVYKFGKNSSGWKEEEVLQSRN
# Summary of the method: as §1
# CRX = CRX (Homo sapiens, UniProt O43186 1-299); settings: protein: recombinant; tags: N-terminal GST; dsDNA, one strand shown
# Sequence of CRX (O43186 whole entry): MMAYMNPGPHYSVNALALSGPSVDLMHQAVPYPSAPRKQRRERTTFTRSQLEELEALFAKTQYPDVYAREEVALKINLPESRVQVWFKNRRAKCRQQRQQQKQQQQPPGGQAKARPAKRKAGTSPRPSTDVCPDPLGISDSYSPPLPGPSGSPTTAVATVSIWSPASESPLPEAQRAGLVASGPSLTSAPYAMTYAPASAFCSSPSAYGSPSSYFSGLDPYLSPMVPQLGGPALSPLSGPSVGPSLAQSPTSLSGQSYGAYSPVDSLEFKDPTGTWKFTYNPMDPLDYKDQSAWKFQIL
# Summary of the method: as §1
# ETV1 = ETV1 (Homo sapiens, UniProt P50549 1-477); settings: protein: recombinant; tags: N-terminal GST; dsDNA, one strand shown
# Sequence of ETV1 (P50549 whole entry): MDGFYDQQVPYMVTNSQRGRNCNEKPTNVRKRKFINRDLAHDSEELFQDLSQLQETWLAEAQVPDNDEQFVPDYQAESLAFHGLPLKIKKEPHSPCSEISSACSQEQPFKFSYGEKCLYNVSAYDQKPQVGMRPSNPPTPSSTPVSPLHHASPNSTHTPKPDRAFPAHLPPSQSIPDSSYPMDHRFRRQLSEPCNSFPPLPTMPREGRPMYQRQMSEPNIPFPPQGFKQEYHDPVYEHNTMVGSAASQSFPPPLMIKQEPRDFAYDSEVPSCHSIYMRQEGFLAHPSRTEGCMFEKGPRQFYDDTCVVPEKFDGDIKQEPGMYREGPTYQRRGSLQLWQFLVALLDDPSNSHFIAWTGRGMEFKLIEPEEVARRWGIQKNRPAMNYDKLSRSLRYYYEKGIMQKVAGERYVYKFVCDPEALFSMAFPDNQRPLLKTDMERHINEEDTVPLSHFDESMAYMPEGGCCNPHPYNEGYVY
# Summary of the method: as §1
sequence,measurement,setting,value
TGCTCC,binding signal,FLI1,"1.53 fold enrichment (6-mer frequency, TF over GST control)"
same,binding signal,ELK1,"1.41 fold enrichment (6-mer frequency, TF over GST control)"
same,binding signal,GABPA,"1.45 fold enrichment (6-mer frequency, TF over GST control)"
same,binding signal,ERG,"1.37 fold enrichment (6-mer frequency, TF over GST control)"
same,binding signal,ELF1,"1.31 fold enrichment (6-mer frequency, TF over GST control)"
same,binding signal,EHF,"1.46 fold enrichment (6-mer frequency, TF over GST control)"
same,binding signal,SPI1,"1.38 fold enrichment (6-mer frequency, TF over GST control)"
same,binding signal,SPIB,"1.41 fold enrichment (6-mer frequency, TF over GST control)"
same,binding signal,ELK3,"1.38 fold enrichment (6-mer frequency, TF over GST control)"
same,binding signal,FEV,"1.38 fold enrichment (6-mer frequency, TF over GST control)"
same,binding signal,ETV5,"1.42 fold enrichment (6-mer frequency, TF over GST control)"
same,binding signal,HSF1,"1.27 fold enrichment (6-mer frequency, TF over GST control)"
same,binding signal,SPIC,"1.45 fold enrichment (6-mer frequency, TF over GST control)"
same,binding signal,ELF4,"1.41 fold enrichment (6-mer frequency, TF over GST control)"
same,binding signal,ELK4,"1.41 fold enrichment (6-mer frequency, TF over GST control)"
same,binding signal,ETV2,"1.48 fold enrichment (6-mer frequency, TF over GST control)"
same,binding signal,ELF3,"1.47 fold enrichment (6-mer frequency, TF over GST control)"
same,binding signal,CRX,"1.12 fold enrichment (6-mer frequency, TF over GST control)"
same,binding signal,ETV1,"1.31 fold enrichment (6-mer frequency, TF over GST control)"
